Most compounds without a hit are left out; they make up all but 2.4% or so of the library.
ULK1 primary: ULK1 kinase inhibitors, primary screen, biochemical, AlphaScreen; 30,000 tested, 1.9% active; Serine/threonine-protein kinase ULK1 (Homo sapiens), O75385; AID 1259251, 2017; inhibition, % at 5.96 µM; AlphaScreen Atg13 phosphorylation by ULK1, luminescence; in the data active means inhibition above about 43%;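 further: 0% = median of compound wells and 100% = no enzyme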
ASK1 primary: ASK1 kinase inhibitors, primary screen, biochemical, AlphaScreen | 22,000 tested, 0.99% active | Mitogen-activated protein kinase kinase kinase 5 (Homo sapiens), Q99683 | AlphaScreen MKK6 phosphorylation by ASK1, luminescence | inhibition, % at 7.44 µM | AID 1159602, 2016; in the data active means inhibition above about 35%;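 further: 0% = median of compound wells and 100% = no enzyme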
* = called active by the depositor; x = no result given.

SMILES | ULK1 primary | ASK1 primary
CN1CC[C@H](Oc2cc(-c3cn[nH]c3)ccc2NC(=O)C2COc3ccccc3O2)C1 (some centres undefined) | 1.1 | -11.7
Cc1cnc(NS(=O)(=O)c2ccc(N)cc2)nc1 | 5.5 | x
CC(C)n1cnc2c(Nc3ccc(Oc4ccccc4)cc3)nc(-c3ccc(C(=O)N4CCN(C)CC4)cc3)nc21 | -23.0 | 10.0
COC(CNc1nccc(Nc2ccncn2)n1)c1cccs1 (centres undefined) | 3.8 | -3.9
O=C1Cc2cc(NC(=O)c3ccc(Br)cc3)ccc2N1 | -13.7 | x
O=C(NCCCN1CCOCC1)c1cccc(-n2ncc3cc(Nc4c(Cl)cccc4Cl)ccc32)c1F | -32.6 | -13.0
Cc1cnc(-c2ccc(C(N)=O)cc2)nc1Nc1ccc(Oc2ccccc2)cc1 | -16.1 | 10.2
O=C1Cc2cc(Nc3ccnc(Nc4ccc(N5CCOCC5)cc4)c3)ccc2N1 | 19.4 | 17.9
CC(C)C(=O)NCc1c(-c2ccc(F)cc2)nc2n1CCS2 | -2.0 | x
O=C1CCCN1CCCNc1nc(N2CCc3ccccc3C2)nc2c1ncn2CCN1CCCC1=O | 7.0 | 1.4
NC(=O)c1ccc(-c2cc(NCc3cccnc3)nc(N)n2)cc1 | 24.1 | 1.8
Cc1nccn1CC1CCc2c(c3ccccc3n2C)C1=O (centres undefined) | 1.7 | x
CNC(=O)c1ccccc1Nc1cc(Nc2ccc3c(c2)OCO3)ncc1C(F)(F)F | 78.4* | -4.3
Cc1ccc2nc(C)c(NC(=O)C3CC3)c(=O)n2c1 | 8.0 | x
c1cc(N2CCOCC2)ccc1Nc1nc(N2CCOCC2)nc2c1ncn2C1CCCCC1 | 33.3 | -0.6
CC(C)N(CCNc1nc(Nc2nc3ccccc3n2C)nc2c1ncn2-c1ccccc1)C(C)C | 4.4 | 9.6
O=C(Nc1nc(-c2ccncc2)cs1)C1COc2ccc3ccccc3c2O1 (centres undefined) | -18.4 | 8.9
N[C@@H]1CC[C@H](C(=O)Nc2ccc3cnccc3c2)C1 | 7.7 | -2.3
CNC(=O)c1cc(F)ccc1Nc1cc(Nc2ccc3c(c2)CC(=O)N3)ncc1C(F)(F)F | 65.5* | 15.7
c1cc(-c2cn[nH]c2)cc(Nc2ccc(N3CCOCC3)cc2)n1 | 27.4 | -2.0
c1cc(-c2cncc(N3CCOCC3)c2)nc(Nc2ccc(-n3cncn3)cc2)n1 | 11.0 | 17.1
c1ccc(-c2ccc3cnc(Nc4ccc(-n5cnc(N6CCOCC6)n5)cc4)nc3c2)cc1 | 13.0 | -11.4
c1cc(Nc2ccc(N3CCOCC3)cc2)nc(-c2ccc(N3CCOCC3)nc2)n1 | 60.1* | 7.7
COc1cc(Nc2nc3ccc(C(=O)NCCCN4CCCC4=O)cc3s2)cc(OC)c1OC | 10.4 | -0.2
CCN1CCN(c2cc(C#N)cc(-c3ccnc(Nc4ccc(N5CCOCC5)cc4)n3)c2)CC1 | 52.9* | -31.6
SMILES | ULK1 primary | ASK1 primary
c1cnn(Cc2ccc(Nc3nccc(-c4cncc(N5CCOCC5)c4)n3)cc2)c1 | 30.0 | -4.2
COc1ccc(-c2nc(Nc3ccc(NC(C)=O)cc3)c3ncn(C(C)C)c3n2)cn1 | 50.4* | 10.4
COc1ccc(-c2ncc(C)c(Nc3cc(OC)c(OC)c(OC)c3)n2)cn1 | 55.2* | 18.2
Fc1ccc(Nc2nccc(-c3cncc(N4CCOCC4)c3)n2)cc1 | 17.1 | 21.8
COc1ccc(Nc2nccc(-c3cc(C#N)cc(N4CCOCC4)c3)n2)cc1 | 4.1 | 29.9
Cc1nc(NCCC(=O)O)c2oc3ccccc3c2n1 | 5.5 | x
CCN(CC)c1nc(NCCOc2ccccc2)nc(Nc2ccc3ncccc3c2)n1 | -16.4 | -1.7
c1cncc(CNc2nc(Nc3ccc(-n4ccnc4)cc3)nc3c2ncn3C2CCCCC2)c1 | -13.2 | 12.5
NC(=O)c1ccccc1Nc1nc(Nc2ccc(N3CCOCC3)cc2F)ncc1Cl | 82.9* | -80.9
CNC(=O)c1ccccc1Nc1cc(Nc2ccc3[nH]c(=O)oc3c2)ncc1C(F)(F)F | 79.0* | -9.8
Nn1cnnc1N/N=C/c1cccc2ccccc12 | 60.0* | x
NC(=O)c1ccccc1Nc1nc(Nc2ccc(N3CCOCC3)c(F)c2)ncc1Cl | 72.3* | -65.2
COc1cc2nc(Nc3nc4ccccc4n3C)nc(Nc3ccc4c(c3)OCO4)c2cc1OC | -0.9 | -5.5
COc1cc(Nc2ccnc(-c3ccc(C(=O)NC4CC4)cc3)n2)cc(OC)c1OC | 45.2* | -0.3
CC(C)n1cnc2c(Nc3ccccc3)nc(Nc3ccncn3)nc21 | 50.2* | -5.1
CC(=O)Nc1ccccc1Nc1cc(Nc2ccc3c(c2)CC(=O)N3)ncc1C(F)(F)F | 82.2* | -12.0
CC(=O)Nc1ccc(Nc2nc(-c3ccc(N4CCOCC4)nc3)nc3nc[nH]c23)cc1 | -11.3 | 10.2
CC(=O)Nc1ccc(Nc2nc(Nc3ccncn3)nc3c2ncn3C(C)C)cc1 | 55.4* | 4.4
COc1ccccc1OCc1nc2ccc(-c3ccnc(N)n3)cc2[nH]1 | 47.6* | -1.4
O=S(=O)(O)c1ccc(N=NN2CCOCC2)c2ccccc12 | 0.2 | x
CNC(=O)c1cc(F)ccc1Nc1cc(Nc2ccc(N3CCCC3=O)cc2)ncc1C(F)(F)F | 73.1* | 11.8
FC(F)(F)c1cnc(Nc2ccccn2)cc1Nc1ccccn1 | 50.4* | 16.9
OCC1CCCN1c1nc(Nc2ccc(N3CCOCC3)cc2)c2ncn(C3CCCCC3)c2n1 (centres undefined) | 52.9* | 30.0
Cc1cnc(-c2ccccc2)nc1NCc1cccc(C(F)(F)F)c1 | -18.4 | -8.5
COc1ccc(-c2nc(C(=O)Nc3ccc(Oc4ccccc4)cc3)cs2)cn1 | 4.4 | 9.2
SMILES | ULK1 primary | ASK1 primary
O=C(NCCc1c[nH]c2ccccc12)c1cccnc1 | -7.7 | x
CC1(C)C2CCC1(C)C(O)C2 (centres undefined) | -14.4 | x
COc1ccc(-c2nc(NCc3cccnc3)c3[nH]cnc3n2)cn1 | 8.5 | -14.5
COc1nc(N/N=C/c2cccc3ccccc23)nc(N2CCOCC2)n1 | -7.8 | x
CC(=O)Nc1ccc(Nc2nc(-c3cccc(N)c3)nc3c2ncn3C(C)C)cc1 | 35.0 | 5.3
COc1ccc(-c2nc(Nc3ccccc3)nc(OC)n2)cc1 | 7.8 | 11.8
O=C(N/N=C\C=C\c1ccc(Br)cc1)c1ccc2c(c1)OCO2 | 14.6 | x
OC1CCC(Nc2nc(NCCOc3ccccc3)c3ncn(-c4ccccc4)c3n2)CC1 (centres undefined) | -11.2 | -14.6
CCN(CC)c1nc(NCCO)nc(N2CCOCC2)n1 | 10.2 | -4.1
CNC(=O)c1ccccc1Nc1cc(Nc2ccc3c(c2)CC(=O)N3)ncc1C(F)(F)F | 73.2* | 0.0
O=C(NCc1cccnc1)c1ccc2nc(-c3ccccc3)sc2c1 | -21.9 | 1.1
COc1ccc2occ(C(=O)COc3ccc(Br)cc3C#N)c2c1 | -4.4 | x
CN1Cc2cccc(Nc3cc(Nc4cccc5c4C(=O)N(C)C5)c(C(F)(F)F)cn3)c2C1=O | -6.7 | 15.4
C=C1CC(c2ccccc2)N(Cc2ccccc2)CC1(C)C (centres undefined) | 6.4 | 6.2
c1ccc(CN2CCC(Nc3nc(Nc4nccc5ccccc45)nc4c3ncn4-c3ccsc3)CC2)cc1 | -3.2 | -26.2
COc1cc(Nc2nc(NC3CC3)c3[nH]cnc3n2)cc(OC)c1OC | 62.3* | -5.9
COc1cccc(CNS(=O)(=O)c2ccc(-c3ncnc4[nH]cc(C)c34)cc2)c1 | 59.5* | -0.5
O=C(c1cc2nc(-c3ccco3)cc(C(F)(F)F)n2n1)N1CCCCC1 | -5.6 | x
COc1ccc(C)cc1NC(=O)Nc1cnn(-c2cccc(C(=O)Nc3cc(OC)c(OC)c(OC)c3)c2)c1 | -4.6 | -18.4

High-throughput results (PubChem BioAssay)
